Screening data (PubChem)
EWS-Fli inh: EWS/Fli transcriptional activity inhibition | inhibition, % at 12.6 µM | A673 NR0B1-luciferase reporter, viability-normalised | 350,000 tested, 0.67% active;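 active = mean inhibition of at least 50% after viability correction, with every replicate also passing that limit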;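 note: firefly luciferase signal divided by Alamar Blue viability fluorescence both relative to DMSO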
PAX8 inh HTS: inhibitors of PAX8 transcriptional activity in RMG-I cells; RMG-I TPO-luciferase reporter, SteadyGlo, 24 h; AID 652154; 360,000 tested, 1.2% active; inhibition, % at 12.6 µM;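 active = mean replicate inhibition at least 60% with every replicate also reaching 60%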;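 note: luciferase light reporting Pax8 driven TPO promoter activity; plate controls were median of neutral control wells for no effect and mitoxantrone controls for full effect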
LGR2 antag: inhibitors of bursicon-induced Drosophila LGR2 receptor cAMP signaling. HEK293 LGR2, CRE-luciferase, bursicon-stimulated, 4 h. inhibition, % at 9.99 µM. 380,000 tested, 0.35% active. AID 720647;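 active = drop in luminescence signal, shown as inhibition above about 50% in the replicate tests, limit read from the data, passing the limit was not always enough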;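 note: agonist challenge used bursicon conditioned medium at about half maximal strength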
CF NFkB inh: inhibitors of cystic fibrosis induced NF-kB; KKLEB NF-kB-GFP reporter, PAF-induced, GFP fluorescence overnight; inhibition, % at 5 µM; 360,000 tested, 0.86% active; AID 588850;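 active = at least 50% inhibition at 5 µM, scaled per plate between neutral and stimulator controls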;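 note: PAF is a Pseudomonas aeruginosa culture filtrate used as stimulus; plate controls were PAF-stimulated DMSO wells for no effect and unstimulated DMSO wells for full effect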
Shn3 3UTR inh: reduces Shn3 3'UTR luciferase signal in osteoblasts | Clone20 osteoblast Shn3 3'UTR firefly luciferase, 24 h | inhibition, % at 12.5 µM | 360,000 tested, 0.52% active;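 active = mean inhibition of at least 75% with every replicate also reaching 75%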;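 note: 0% = median of neutral control wells and 100% = pilot-screen positive control compound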
KKLEB tox: CF airway cell cytotoxicity counter-screen; KKLEB CF airway cells viability, ATPlite luminescence, overnight; hits give low values; cells stimulated with P. aeruginosa culture filtrate; activity change (cytotoxicity), % at 5 µM; 360,000 tested, 0.36% active; AID 602141;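 active = corrected activity change at or below -50% at 5 µM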
CF NFkB inh conf: CF NF-kB inhibition confirmation, single concentration; KKLEB CF airway cells, PAF-induced NF-kB-GFP fluorescence, overnight; 1,300 tested, 64% active; AID 602472; shares compounds with CF NFkB inh; inhibition, % at 5 µM; in the data active = inhibition above about 40%;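 note: stimulus PAF is a Pseudomonas aeruginosa filtrate and not platelet activating factor; plate controls were DMSO wells with stimulus for no effect and unstimulated DMSO wells for full effect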
Starred values were filed as active, the others as inactive; i = inactive; ? = inconclusive; / = no result given. In the library only some 2% were active in any assay of this set; here they are far more common.

SMILES | EWS-Fli inh | PAX8 inh HTS | LGR2 antag | CF NFkB inh | Shn3 3UTR inh | KKLEB tox | CF NFkB inh conf
CCN1C(=O)CS/C1=N\S(=O)(=O)c1ccc(Cl)cc1 | -6 | 5 | -13 | 6 | 8 | -10 | /
Cc1ccc(S(=O)(=O)CCC(=O)Nc2nc(-c3cccnc3)cs2)cc1 | 10 | -1 | 11 | 22 | 17 | -2 | /
COc1cc(O)c(CC=C(C)C)c(O)c1C(=O)CCc1ccc(O)cc1 | 5 | / | -11 | 52* | -3 | -4 | 44*
COc1ccc2nc(C)cc(Nc3ccc(C)cc3)c2c1 | -17 | -5 | -13 | -20 | 8 | 10 | /
Cn1c(CCN2CCCCC2)nc2cc(NS(=O)(=O)c3ccccc3)ccc21 | / | / | / | 12 | 12 | -15 | /
CN(Cc1cc(Cl)cc(Cl)c1O)Cc1c(O)ccc2ccccc12 | -4 | 20 | -8 | 59* | -12 | -17 | 8
COc1ccc(-c2[nH]ncc2-c2ccc3c(c2)OCCO3)c(O)c1 | / | / | ? | 89* | 11 | -16 | 102*
O=C1/C(=C/c2cccnc2)CCc2c1[nH]c1ccccc21 | 3 | -66 | -63 | 70* | 55 | -14 | 84*
CC(C)n1c(SCc2ccccc2F)nc2c1c(=O)n(C)c(=O)n2C | 9 | -6 | -7 | 57* | 22 | -5 | 58*
O=C(Nc1cccc(F)c1)N1CC(=O)N2[C@H](C1)[C@H](c1ccc(C#CCC3CCCC3)cc1)[C@@H]2CO | -6 | -17 | 6 | / | / | / | /
O=C(C=Cc1ccccc1)CC(c1ccccc1)N1CCOCC1 (centres undefined) | 59* | 25 | 1 | 94* | 24 | -36 | i
CCCNC(=O)N1CC2(C1)CN(C(=O)c1cccnc1)[C@@H](CO)c1[nH]c3cc(OC)ccc3c12 | 22 | / | 6 | / | / | / | /
N=C1N(c2ccccc2)C(=S)C(=Nc2ccccc2)N1c1ccccc1 | -21 | -119 | -68 | 67* | -42 | -2 | 81*
Cc1noc(C)c1NC(=O)N(C)C[C@H]1Oc2ccc(NC(=O)Nc3cccc4ccccc34)cc2C(=O)N([C@@H](C)CO)C[C@@H]1C | -1 | 9 | -25 | / | / | / | /
O=[N+]([O-])c1ccc(-n2nnnc2-c2ccccc2)c([N+](=O)[O-])c1 | 8 | 35 | 40 | 68* | 17 | -23 | -69
CCNC(=O)[C@H]1[C@H](CO)[C@H]2Cn3c(ccc(-c4ccccc4F)c3=O)[C@H]2N1CC1CC1 | -7 | 1 | 5 | / | / | / | /
COc1ccc(NC(=O)Nc2ccc3c(c2)C(=O)N([C@H](C)CO)C[C@H](C)[C@@H](CN(C)Cc2ccncc2)OCCCC[C@@H](C)O3)cc1 | -13 | -7 | -14 | / | / | / | /
O=C(Nc1ccc2c(c1)OCCO2)c1cc(-c2ccccn2)nc2ccc(Br)cc12 | 8 | -4 | 7 | 62* | 23 | -32 | 56*
Cc1ccc(S(=O)(=O)c2c(C(=O)c3ccccc3)cnc3cc4c(cc23)OCCO4)cc1 | -4 | -15 | / | 51* | -4 | -44 | -35
CCCC#Cc1ccc([C@H]2[C@H](CO)N3C(=O)CN(C(=O)Nc4ccc(F)cc4)C[C@@H]23)cc1 | / | / | 4 | / | / | / | /
Cc1c(Cl)cccc1NC(=O)COC(=O)c1c2c(nc3ccccc13)CCN(Cc1ccccc1)C2 | -7 | 22 | / | 62* | 22 | -22 | 76*
COc1ccc(/C=N/NC(=O)c2ccc(Cl)cc2)cc1Cn1cc(Cl)cn1 | 2 | -22 | -6 | 17 | 69 | -51* | /
O=C(C1CCCC1)N1C[C@@H]2N[C@H](C1)C2c1ccc(-c2cccc(F)c2)cc1 (some centres undefined) | -4 | / | -16 | / | / | / | /
C[C@@H]1CN([C@H](C)CO)C(=O)c2cc(NS(=O)(=O)c3ccc(Cl)cc3)ccc2O[C@@H]1CN(C)C(=O)Nc1ccccc1 | 0 | 18 | 8 | / | / | / | /
C[C@@H]1CN([C@@H](C)CO)C(=O)c2cc(C#CC(C)(C)O)cnc2O[C@H]1CN(C)C(=O)CC1CC1 | -2 | / | -28 | / | / | / | /
SMILES | EWS-Fli inh | PAX8 inh HTS | LGR2 antag | CF NFkB inh | Shn3 3UTR inh | KKLEB tox | CF NFkB inh conf
O=C(NCCCSc1ccccc1)c1cc(Cl)ccc1O | / | 23 | 3 | 58* | 21 | -39 | 76*
C=C(C(=O)c1ccccc1)C(NC(C)(C)C)c1ccccc1 (centres undefined) | 43 | 81* | 101* | 50* | 37 | -35 | -404
CCOc1ccc(NS(=O)(=O)c2ccc(-c3cnc(C4CC4)o3)cc2)cc1 | 22 | 14 | 8 | 15 | 19 | -8 | /
O=C(Nc1nnc(COc2ccccc2F)s1)Nc1ccccc1F | -2 | 2 | / | 14 | 3 | -17 | /
Cc1noc(C)c1NC(=O)N(C)C[C@H]1Oc2c(NC(=O)C3CCOCC3)cccc2C(=O)N([C@H](C)CO)C[C@H]1C | 0 | / | -12 | / | / | / | /
Cc1cccc(N(Cc2ccccc2)C(=O)CCl)c1 | 52* | 123* | 24 | 96* | 25 | -107* | /
COc1ccc(CN(C(=O)CSc2nnc(-c3c[nH]c4ccccc34)o2)c2ccc(F)cc2)cc1OC | / | 81* | / | 63* | 80 | -8 | 68*
COCC(=O)Nc1ccc2c(c1)C(=O)N(C)C[C@H](OC)[C@@H](C)CN(Cc1ccccc1)[C@@H](C)CO2 | 5 | / | -9 | / | / | / | /
COc1ccc(-c2cc(C(F)(F)F)nc(S(=O)(=O)CCCC(=O)Nc3cccnc3Cl)n2)cc1OC | 20 | 72* | ? | 93* | 96* | -41 | 88*
CC(C)c1nc2n[nH]c(N)c2c2c1CCCC2 | / | -5 | / | 50* | -4 | -8 | 32
O=c1oc2ccc(Br)cc2cc1S(=O)(=O)c1ccc(F)cc1 | / | / | / | 58* | -7 | -7 | 22
CCCCCCc1nc2nc(Cl)c(Cl)nc2[nH]1 | -11 | -3 | 10 | 60* | -20 | 16 | 32
COc1cc(NC(=O)c2ccnc(N)c2)cc(C(=O)Nc2cccc(C(F)(F)F)c2)c1 | -14 | 52 | -17 | -2 | -2 | 10 | /
Nc1c(C(=O)Nc2ccccc2)sc2nc3c(c(-c4ccco4)c12)CCCC3 | / | / | -36 | 51* | 11 | -34 | 34
O=C(CCN1CCCCC1)N[C@H]1CC[C@H](CCn2cc(-c3cccc(F)c3)nn2)O[C@H]1CO | 5 | 8 | -5 | / | / | / | /
Cc1cc(C(=O)Nc2ccc3c(c2)C(=O)N(C)[C@@H]2CC[C@@H](CC(=O)NCc4ccc(-c5ccccc5)cc4)O[C@@H]2CO3)no1 | 6 | 35 | 4 | / | / | / | /
